# Results taken from doi:10.1101/2024.03.05.583629.
# Target: pT7_6His-AlfaTag-HOXD13 (human, UniProt P35453 263-343)
# Assay: PADIT-seq
# Conditions: dsDNA, one strand shown
# Sequence of pT7_6His-AlfaTag-HOXD13 (P35453 263-343): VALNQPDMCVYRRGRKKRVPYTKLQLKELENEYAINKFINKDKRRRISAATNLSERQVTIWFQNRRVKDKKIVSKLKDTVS
row,Sequence,binding signal
1,CTCGAGGATATCAAGATCTGGCCTCGGCTAGCCACGCGGAACCTCTAGCTAGCCGACTCACTATAGGGATAATCGCCCTGAGCAAAGACC,-1.07 ± 0.127 log2FC
2,CTCGAGGATATCAAGATCTGGCCTCGGCTGACTAAAAGGAACCTCTAGCTAGCCGACTCACTATAGGGATAATCGCCCTGAGCAAAGACC,-0.535 ± 0.11 log2FC
3,CTCGAGGATATCAAGATCTGGCCTCGGCGCTCTAAAAGGAACCTCTAGCTAGCCGACTCACTATAGGGATAATCGCCCTGAGCAAAGACC,0.0795 ± 0.0859 log2FC
4,CTCGAGGATATCAAGATCTGGCCTCGGCCTTTTAAACGGAACCTCTAGCTAGCCGACTCACTATAGGGATAATCGCCCTGAGCAAAGACC,2.06 ± 0.0696 log2FC
5,CTCGAGGATATCAAGATCTGGCCTCGGCCTCTTAAAAGGAACCTCTAGCTAGCCGACTCACTATAGGGATAATCGCCCTGAGCAAAGACC,2.2 ± 0.0925 log2FC
6,CTCGAGGATATCAAGATCTGGCCTCGGCCTTTTATCAGGAACCTCTAGCTAGCCGACTCACTATAGGGATAATCGCCCTGAGCAAAGACC,2.19 ± 0.0738 log2FC
7,CTCGAGGATATCAAGATCTGGCCTCGGCCCTTGGGCGGGAACCTCTAGCTAGCCGACTCACTATAGGGATAATCGCCCTGAGCAAAGACC,-0.886 ± 0.123 log2FC
8,CTCGAGGATATCAAGATCTGGCCTCGGCTTTTTAATGGGAACCTCTAGCTAGCCGACTCACTATAGGGATAATCGCCCTGAGCAAAGACC,2.57 ± 0.0871 log2FC
9,CTCGAGGATATCAAGATCTGGCCTCGGCCGCATAAAAGGAACCTCTAGCTAGCCGACTCACTATAGGGATAATCGCCCTGAGCAAAGACC,1.46 ± 0.0793 log2FC
10,CTCGAGGATATCAAGATCTGGCCTCGGCCGCCCATTCGGAACCTCTAGCTAGCCGACTCACTATAGGGATAATCGCCCTGAGCAAAGACC,-0.894 ± 0.121 log2FC
